The values that follow come from PubChem BioAssay (NCI).

Compounds without any hit were thinned out: in the full panel of roughly 83,000, 20% have a hit.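 Step 1: grow cells in 96-well plates. Step 2: add test compound at a single concentration. Step 3: incubate 48 h. Step 4: record percent growth.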 Values without a mark were called inactive. Calls of active or inactive are those of the source. The calls were made as follows: active = growth percent below 10; inactive = the rest.

Assay in all cases: NCI-60 one-dose screen, 48 h (100 = growth as untreated, 0 = no growth, -100 = all killed)
Common to all, as to conditions: 10 µM unless noted

Test [1] concerns HCT-15 colon.
In test [2] the test system is HT29 colon.
Test [3] concerns SNB-75 CNS.
Test [4] has as its system U251 CNS.
Test [5] has as its system PC-3 prostate.
The test system of test [6] is SK-MEL-5 melanoma.
Test [7] has as its system UACC-62 melanoma.
Test [8] deals with LOX IMVI melanoma.
In test [9] the test system is SK-MEL-28 melanoma.
Test [10] deals with SK-MEL-2 melanoma.
The subject of test [11] is EKVX NSCLC.
Test [12] deals with SN12C renal.
Test [13] relates to UO-31 renal.
Test [14] has as its system TK-10 renal.
Test [15] relates to ACHN renal.
Test [16] has as its system CAKI-1 renal.
Test [17] concerns A498 renal.
Test [18] concerns CCRF-CEM leukemia.
Test [19] concerns MOLT-4 leukemia.
Test [20] has as its system SNB-19 CNS.

On to `Cc1ccc(S(=O)(=O)N2CCCN(c3nc(-c4ccccc4)nc4nc(-c5ccccc5)oc34)CC2)cc1`, for which the growth in test [1] was 114%; in test [2] it was 120%; in test [3], 105%; in test [4], 104%; in test [5] it was 96.3%; in test [6], 98.9%. The growth is 101% in [7]; 95.4% in test [8]; 108% in [9]; 103% in test [10]; 112% in test [11]; 97.6% in [12]. Moreover, the growth in test [13] is 76.8%; in [14], 103%; in test [15], 103%; in [16], 93.2%; in test [17], 106%; in [18] it was 106%. Further, in test [19], the growth is 95%.
With `C=C1CC[C@@H]2C(C)(C)[C@H](O)CC[C@@]2(C)[C@@H]1COc1ccc2ccc(=O)oc2c1`, the growth in [1] is 56.2%; in test [2], 84.1%; in [3], 98.5%; in test [20], 86.2%; in test [4] it was 83.1%; in test [5], 25.2%. The growth in [6] was 19.1%; in test [8], 36.5%; in test [9] it was 73.6%; in [10], 63.8%; in [11], 57.8%; in test [12] it was 67.3%. The growth is -3.4% (active) in [13]; 96.3% in [14]; 49% in test [15]; 39.6% in test [16]; 64.5% in test [17]; 26.2% in test [18]. Also, the growth in test [19] was 31.6%.
Take `c1ccc(Cn2cc3c(c2-c2ccccc2)CCc2cnoc2-3)cc1`: the growth is 48.6% in [1]; 30.1% in test [2]; 4.38% (active) in test [3]; 55.5% in test [4]; 82.5% in test [5]; 78.8% in test [6]. For the same compound, the growth in [7] was 43.1%; in [8], 66.1%; in test [9], 59.5%; in [10], 93.4%; in [11], 80.1%; in test [12], 101%. The growth in test [13] was 80.1%; in test [14], 101%; in test [15], 101%; in [16], 84.1%; in [17] it was 54%; in test [18], 48.3%. Besides, the growth in [19] is 58.5%.
With `CC[C@H](Nc1nc(N)nc(C)c1C#N)c1nc2cccc(CN(C)c3ncc(C(=O)NO)cn3)c2c(=O)n1-c1ccccc1`, the growth in test [1] is 42.8%; in [2], -18.4% (active); in test [3], 29.1%; in test [4], -69.6% (active); in test [5], 14.6%; in test [6], -92.2% (active). In addition, the growth is -80% (active) in [7]; -86.6% (active) in [8]; 6.03% (active) in test [9]; -5.85% (active) in test [10]; 35.3% in test [11]; 2.71% (active) in [12]. The growth in [13] is -4.88% (active); in test [14], -21.8% (active); in test [15], 24%; in [16] it was 18.1%; in test [17], -40% (active); in test [18], 15.3%. Besides, in test [19], the growth was 9.84% (active).
As to `COc1ccc(C2[C@@H](c3ccccc3)C(=O)N2c2cc(OC)c(OC)c(OC)c2)cc1F` (stereo partly specified), the growth in test [1] is 8.76% (active); in test [2], -19.2% (active); in test [3] it was 66.2%; in [4] it was 7.17% (active); in test [5], 23.8%; in [6], -15.6% (active). Besides, the growth in test [7] was 15.1%; in [8], 19%; in test [9], 63.6%; in [10], 2.73% (active); in [11], 34.7%; in [12], 32.6%. Besides, the growth in test [13] is 38%; in test [14], 43.7%; in test [15], 34.2%; in test [16], 30.8%; in test [17], 2.92% (active); in test [18] it was 6.85% (active). Moreover, the growth in test [19] was 5.7% (active).
Turning to `CC1(C)N=C(N)N=C(N)N1c1cc(Cl)ccc1Cl`, the growth was 13% in test [1]; 24.8% in test [2]; 118% in test [3]; 92.6% in test [20]; 80% in [4]; 101% in test [5]. For the same compound, the growth in test [6] is 98.1%; in test [8], 70.2%; in test [9], 106%; in [10] it was 19.5%; in test [11] it was 99.7%; in [12], 90.4%. Besides, the growth was 91% in test [13]; 94% in test [14]; -25.2% (active) in [15]; 9.84% (active) in test [16]; 96.1% in test [18]; 71.1% in [19].
As to `C#CCOc1cccc(Nc2ncnc3cc(NC(=O)CCl)ccc23)c1`, the growth is -53.5% (active) in test [1]; -78.9% (active) in test [2]; -49.9% (active) in test [3]; -78.9% (active) in [4]; -83.8% (active) in [5]; -93.8% (active) in [6]. The growth was -73.9% (active) in test [7]; -67.3% (active) in [8]; -30.6% (active) in test [9]; -55.3% (active) in test [10]; -49.1% (active) in test [11]; -83.5% (active) in [12]. The growth in [13] was -88.7% (active); in test [14], -85% (active); in [15] it was -84.1% (active); in test [16], -57.7% (active); in test [17], -25.6% (active); in [18] it was -46.9% (active). Also, the growth in test [19] was -35.4% (active).
Take `O=C(/C=C/c1cn(-c2ccccc2)nc1-c1ccccc1)CCC(=O)NO`: the growth in test [1] was 110%; in [2], 104%; in [3] it was 95.6%; in [4], 106%; in test [5] it was 108%; in [6], 105%. In addition, the growth in test [7] is 103%; in [8], 99.4%; in [9] it was 130%; in test [10] it was 99%; in [11], 111%; in test [12] it was 102%. For the same compound, the growth is 87.7% in test [13]; 104% in test [14]; 106% in test [15]; 94.5% in test [16]; 105% in test [17]; 93.2% in test [18]. In addition, the growth in [19] was 79.9%.
